Shown are actives, neighbours in structure and some others; about 9% of the full set was active somewhere.
G9a block = G9a (human) methyltransferase inhibition. G9a H3K9 monomethylation, AlphaScreen, 2 h. Potency, µM (highest dose often 102 µM), usual class: inhibitors. Q96KQ7. hit rate 8.8% among 350,000; also: nearly all actives have a fitted effect of over 75% in size
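Signal arises when biotinylated H3K9 peptide, once monomethylated, bridges streptavidin donor and antibody-captured acceptor beads. Enzyme at 20 nM was preincubated 15 min with test compounds; peptide 500 nM and SAM 20 uM then reacted for 2 h.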
HP1b chromo inh = HP1-beta chromodomain-methylated histone interaction inhibition; Potency, µM (titrated, usually from 114 µM), most hits filed as inhibitors; P83916; AlphaScreen HP1-beta / biotin-H3K9me3 peptide binding; AID 540317; hit rate 0.56% among 390,000; also: nearly all actives have a fitted effect of over 70% in size
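HP1-beta protein (50 nM final) preincubated 30 min at room temperature with biotinylated H3(1-18)K9me3 peptide (50 nM) in PBS pH 7.4, 0.01% Tween-20, then compound added for 30 min. AlphaScreen streptavidin donor/nickel chelate acceptor beads (10 ug/mL final), 30 min dark, luminescence read.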
JMJD2A Tudor = blocks the human JMJD2A Tudor domain. O75164. AlphaScreen JMJD2A-Tudor / H3K4me3 peptide binding. Potency, µM (highest dose often 114 µM), hits mostly inhibitors. hit rate 4.4% among 390,000; also: nearly all actives have a fitted effect of over 50% in size
PLK1 PBD inh = PLK1 (human) polo-box domain binding inhibition; hit rate 2.8% among 360,000; AID 720504; P53350; Potency, µM, usual class: inhibitors; Plk1 PBD binding of FITC phosphopeptide, fluorescence polarization; also: series mostly up to about 57 µM; nearly all actives have a fitted effect of over 65% in size
BAZ2B block = inhibitors of human BAZ2B bromodomain | Q9UIF8 | AlphaScreen BAZ2B-H3K14Ac peptide displacement | Potency, µM (titrated, usually from 114 µM), usual class: inhibitors | hit rate 4.4% among 360,000 | AID 504333; also: nearly all actives have a fitted effect of over 60% in size
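AlphaScreen displacement of biotin-H3(5-23)K14Ac peptide (50 nM final) from BAZ2B (50 nM final) in PBS pH 7.4, 0.01% Tween-20; complex preformed 30 min RT, then compounds (top 110 uM) 30 min RT, beads 20 min dark.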
12-LOX inh = blocks human arachidonate 12S-lipoxygenase | purified 12hLO, xylenol orange hydroperoxide absorbance | Potency, µM (series often up to 108 µM), usual class: inhibitors | P18054 | hit rate 1.1% among 580,000
Target sequence (P18054 whole entry, looked up): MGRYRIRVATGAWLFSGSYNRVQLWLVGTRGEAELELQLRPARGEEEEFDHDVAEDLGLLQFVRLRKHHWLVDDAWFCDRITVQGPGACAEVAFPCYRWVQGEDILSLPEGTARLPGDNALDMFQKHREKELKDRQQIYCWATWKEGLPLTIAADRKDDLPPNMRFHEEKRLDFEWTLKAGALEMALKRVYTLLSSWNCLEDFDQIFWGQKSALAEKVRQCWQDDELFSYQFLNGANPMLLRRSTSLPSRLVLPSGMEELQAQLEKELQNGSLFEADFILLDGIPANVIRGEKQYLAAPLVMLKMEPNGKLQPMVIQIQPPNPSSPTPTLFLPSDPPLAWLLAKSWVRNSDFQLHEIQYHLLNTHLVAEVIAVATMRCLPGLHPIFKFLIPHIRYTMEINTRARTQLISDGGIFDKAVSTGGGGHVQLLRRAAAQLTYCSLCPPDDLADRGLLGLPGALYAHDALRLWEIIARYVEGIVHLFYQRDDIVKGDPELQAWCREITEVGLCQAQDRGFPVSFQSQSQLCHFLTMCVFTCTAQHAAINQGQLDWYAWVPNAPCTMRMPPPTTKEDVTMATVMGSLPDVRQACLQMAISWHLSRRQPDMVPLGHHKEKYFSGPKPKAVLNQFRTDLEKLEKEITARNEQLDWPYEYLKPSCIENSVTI
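Purified human 12hLO (150 nM final) in 25 mM Hepes, 0.01% Triton X-100, pH 7.0 was preincubated 15 min at room temperature with compound. Then 40 uM arachidonic acid was added, 30 min. Hydroperoxide was read by Fe-XO absorbance ratio 573/405 nm.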
Hits are given with their value; . = inactive; ? = inconclusive; / = no result shown; [ ] = another dose, or the depositor's remark. Calls follow the shape of the dose curve; as a rule, active = well fitted curve in the direction sought with a large enough effect; inconclusive = small, poorly fitted or top-dose-only effect, or another doubt; inactive = no such curve, though single readings can be large; an effect the other way counts as inactive or inconclusive.

SMILES | G9a block | HP1b chromo inh | JMJD2A Tudor | PLK1 PBD inh | BAZ2B block | 12-LOX inh
COCCCNC(=O)c1c(NC(=O)C2COc3ccccc3O2)sc2c1CCCC2 (configuration not stated) | .[12.7 µM] | . | .[11.4 µM] | . | . | ?
Cc1cccc(OC(C)C(=O)OCC(=O)N2CCN(c3ccccc3)CC2)c1 (configuration not stated) | / | . | . | . | / | .
COc1ccc(/C=C2\SC(=S)N(CCC(=O)Nc3ccc(C(=O)O)cc3)C2=O)cc1OC | . | . | ? | . | . | /
Cc1ccc(N2C=Nc3ccc(C)c4nc(C)cc2c34)cc1 | . | . | . | . | . | .
CN(Cc1ccccc1)C(=O)c1ccc(CSc2nc3cccnc3n2Cc2ccccc2F)cc1 | 4.5µM | ? | 5µM | / | 25µM | ?
Cn1c(=O)c(=O)n(C)c2cc(N3CCCC3)c(NS(=O)(=O)c3ccc(Cl)cc3)cc21 | ? | . | . | . | . | 40µM
COc1cccc(-c2ccc3nnc(SCC(=O)N4CCCC4)n3n2)c1 | ? | . | . | . | . | .
COc1ccc(-c2nnc3ccc(SCC(=O)N4CCOCC4)nn23)cc1 | 22µM | . | . | . | . | .
COc1ccccc1NC(=O)N(Cc1ccco1)Cc1cc2cc(C)cc(C)c2[nH]c1=O | 45µM | . | ? | . | ? | .
COc1ccccc1CNC(=O)CCNS(=O)(=O)c1cc(Br)cnc1N | . | . | ? | 26.7µM | . | .
Cc1cccn2c(=O)c3cc(C(=O)N4COCC4(C)C)sc3nc12 | . | . | . | . | . | .
Cc1ccc(N2C(=O)C(CC(=O)Nc3cccc(F)c3)N(C3CC3)C2=O)cc1 (configuration not stated) | 45µM | . | . | . | . | .
O=C(NCc1ccccn1)c1nn(-c2ccccc2)c(=O)c2ccccc12 | . | ? | . | . | . | ?
Cc1c(C(=O)N2CCN(S(=O)(=O)c3ccc(F)cc3)CC2)oc2ccccc12 | 50µM | . | . | . | . | .
CCc1ccc2nc(SCC(=O)N3CC(=O)Nc4ccccc43)c(C#N)cc2c1 | . | ? | 50.1µM | 21.2µM | . | .
COc1ccccc1OC1(C(=O)O)CCN(Cc2cnn(C)c2C)CC1 | / | / | / | / | / | .
O=S(=O)(NCc1ccccn1)c1cccc2nsnc12 | 20µM | . | ? | . | ? | .
COCc1cc(C)nc2sc(C(=O)N3CCN(c4ccccc4)CC3)c(N)c12 | ? | . | . | . | . | .
O=C(O)c1csc(-c2ccccc2)n1 | ? | . | .[11.4 µM] | . | . | .
Cc1ccc(C(=O)N/C(=C/c2ccccc2)C(=O)NCC(=O)O)cc1 | / | / | / | / | / | .
Cn1c(CSCc2ccccc2)n[nH]c1=S | 7.9µM | . | 7.9µM | . | . | .
Cc1cc(C)nc(NC(=O)c2c(-c3ccccc3Cl)noc2C)n1 | . | . | . | . | . | .
CCOc1cc(N2CCOCC2)c(OCC)cc1NC(=O)c1cc(-c2ccco2)nc2ccccc12 | 8.91µM | ? | 50.1µM | . | / | ?
Cc1ccccc1NC(=O)CSc1nnc(-c2ccco2)c(-c2ccco2)n1 | 13µM | 16µM | 50µM | 27µM | 25µM | /
COc1ccc(NC(=O)Cn2nc([N+](=O)[O-])c(Cl)c2C)cc1OC | . | . | . | . | . | .
SMILES | G9a block | HP1b chromo inh | JMJD2A Tudor | PLK1 PBD inh | BAZ2B block | 12-LOX inh
O=c1[nH]c(CN(CCc2ccccc2)S(=O)(=O)c2ccc(Cl)cc2)nc2ccccc12 | . | . | . | . | . | .
O=C(CCCn1c(=S)[nH]c2ccsc2c1=O)NCCc1ccccc1 | 10µM | . | . | . | . | .
CCc1ccc2oc(C(=O)Nc3nnc(C(C)C)s3)cc(=O)c2c1 | / | / | / | / | / | .
c1ccc2c(CNc3ccc(CNc4ncn[nH]4)cc3)cccc2c1 | ? | ? | 56.2µM | . | 44.7µM | .
CC(C)CNC(=O)C1Nc2ccccc2C2C=CCC12 (configuration not stated) | / | . | ? | ? | / | .
Cc1cccc(NC2=C(NCCO)C(=O)c3ccccc3C2=O)c1 | 31.6µM | 20µM | 56.2µM | . | 20µM | .
O=C1CCC/C1=C/Nc1cccc(F)c1 | / | . | 50µM | 19µM | . | .
C#CCOc1c(Br)cc(/C=C2/C(=O)ON=C2C)cc1OCC | 45µM | . | . | 4.2µM | ? | 11µM
Cc1ccc(NC(=O)C(NC2CCCc3ccccc32)c2ccccc2)c([N+](=O)[O-])c1 (configuration not stated) | 11µM | 25µM | 4.5µM | . | 45µM | ?
CN(C)c1ccc(NC(=S)N[C@H]2CO[C@H]3[C@@H]2OC[C@H]3OC(=O)Nc2cccc3ccccc23)cc1 | / | / | / | / | / | .
Cc1ccccc1NC(=O)NCCc1nc2ccccc2[nH]1 | .[12.7 µM] | . | . | . | . | .
CC1CC(C)(C)N(C(=O)NC2CCCCC2)c2ccccc21 (configuration not stated) | . | . | . | . | . | .
CCOc1ccccc1C=NN=Cc1ccccc1O | / | . | . | . | / | .
CC12CCC(=O)N1C(C(=O)Nc1cccc(S(=O)(=O)N3CCCCC3)c1)CS2 (configuration not stated) | . | . | . | . | . | .
C=CC(=O)Nc1sc2c(c1C(N)=O)CCCC2 | .[2.33 µM] | . | . | . | . | .
Cc1ccc2nc(N(Cc3cccnc3)C(=O)CCS(=O)(=O)c3ccccc3)sc2c1 | . | . | . | / | . | ?
CCc1ccc(Nc2n[n+](-c3ccccc3)c(-c3ccc(SC)cc3)s2)cc1 | 45µM | . | ? | ? | ? | ?
N#C/C(=C\c1ccccn1)c1nc2ccccc2s1 | . | . | . | . | . | 32µM
CSc1cc(N2CCOCC2)nc(-c2ccccc2Cl)n1 | ? | . | . | . | . | .
N#Cc1c(/N=C/c2ccccc2)oc(-c2ccccc2)c1-c1ccccc1 | ? | . | . | . | . | ?
c1ccc(-c2cn3nc(-c4ccccc4)c(-c4ccccc4)nc3n2)cc1 | . | . | . | 27µM | . | .
CCOC(=O)/C(=C\c1cn(C)c2ccccc12)[N+](=O)[O-] | ? | ? | ? | 1.7µM | ? | ?
CC1=C(C(=O)Nc2ccccc2)C(c2ccncc2)C(C#N)=C(SCC(=O)Nc2ccccc2)N1 (configuration not stated) | 28.2µM | . | . | ? | . | ?
O=C1CSC(=S)N1c1cccnc1 | . | . | . | . | . | .
